According to PubChem BioAssay AID2536 (National Center for Advancing Translational Sciences (NCATS), 2010):

These compounds were tested against Pyruvate kinase PKM (Homo sapiens) (UniProt P14618) (assay: Secondary Concentration-Response Assay for Activators of Human Muscle isoform 1 Pyruvate Kinase: for Probe SAR). Conditions: purified hPK-M1, ATP production, Kinase-Glo luminescence; active = well fitted curve in the direction sought with a large enough effect; inactive = no such curve, though single readings can be large or run the other way.
Source text: NIH Chemical Genomics Center [NCGC]
Matthew G. Vander Heiden, M.D., Ph.D. [Harvard Medical School, 77 Avenue Louis Pasteur, Boston, MA 02115]
Human pyruvate kinase […] (hPK-M1) enzyme was supplied as a highly purified (>95% pure) preparation from Harvard Medical School and assayed for its ability to generate ATP from ADP using phosphoenolpyruvate (PEP) as a substrate. ATP generation was detected in a coupled reaction by luciferase-mediated luminescence, an ATP-dependent process. Pyruvate kinase substrates, PEP and ADP, were present in the assay at Km and approximately 10-fold below Km respectively. The enzyme was assayed at an intermediate level of activity to screen for both inhibitors and activators.
NCGC Assay Protocol Summary for M1-isoform:
Three uL of substrate mix (at r.t.) in assay buffer (50 mM Imidazole pH7.2, 50 mM KCl, 7 mM MgCl2, 0.01% Tween 20, 0.05% BSA) was dispensed into white solid bottom 1,536 well microtiter plates so that the final concentrations of substrates in the assay were 0.1 mM ADP and 0.5 mM PEP. 23 nL of compound were delivered by a pin tool and 1 uL of enzyme mix (final concentration of 1 nM) in assay buffer (4 degree Celsius) was added. Plates were incubated at room temperature for 1 hour. Two uL of detection mix (Kinase-Glo, Promega; at 4 degree Celsius protected from light) was added and luminescence read by a ViewLux (Perkin Elmer) at 1 second exposure/plate. Data were normalized to the uninhibited (row 31). Additionally, a no enzyme and 5-fold enzyme control was dispensed in row 32, split equally between the two conditions.

Sequence of Pyruvate kinase PKM (Homo sapiens) (P14618 whole entry, looked up, canonical isoform): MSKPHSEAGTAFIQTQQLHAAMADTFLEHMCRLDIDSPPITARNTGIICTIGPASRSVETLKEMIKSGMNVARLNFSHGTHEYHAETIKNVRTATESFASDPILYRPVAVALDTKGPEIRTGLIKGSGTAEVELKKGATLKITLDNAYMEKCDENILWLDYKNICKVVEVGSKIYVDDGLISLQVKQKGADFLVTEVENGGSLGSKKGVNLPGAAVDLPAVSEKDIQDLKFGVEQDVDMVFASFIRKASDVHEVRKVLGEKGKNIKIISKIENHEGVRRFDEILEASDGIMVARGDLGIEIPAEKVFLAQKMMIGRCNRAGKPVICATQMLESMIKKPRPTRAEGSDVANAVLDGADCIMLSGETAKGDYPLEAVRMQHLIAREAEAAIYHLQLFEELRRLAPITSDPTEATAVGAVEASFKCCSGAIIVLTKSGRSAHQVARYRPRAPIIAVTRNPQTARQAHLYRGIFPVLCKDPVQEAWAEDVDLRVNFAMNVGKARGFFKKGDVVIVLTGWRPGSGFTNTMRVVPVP

Max response, inactive:
Cc1ccc(NS(=O)(=O)c2cc3c(cc2F)NC(=O)CC3)cc1Cl 4.95%, CNc1cc2c(cc1S(=O)(=O)Nc1ccc(C)c(C)c1)CCC(=O)N2 -0.656%, Cc1ccc(NS(=O)(=O)c2ccc3c(c2)CC(=O)N3)cc1C 23.4%, Nc1cccc(S(=O)(=O)N2CCCN(S(=O)(=O)c3ccc4c(c3)OCCO4)CC2)c1 -0.314%, Cc1ccc(N[S+](=O)([O-])c2cc3c(cc2CCc2ccccc2)NC(=O)CO3)cc1C -3.27%, N#Cc1cccc(NS(=O)(=O)c2ccc3c(c2)CCC(=O)N3)c1 -2.21%, Cc1ccc(NS(=O)(=O)c2ccc3c(c2)C(Cl)(Cl)C(=O)N3)cc1C 0.115%, Cc1ccc(NS(=O)(=O)c2ccc3c(c2)CCC(=O)N3)cc1Cl 8.72%, O=S(=O)(c1ccc2c(c1)OCCO2)N1CCN(S(=O)(=O)c2c(F)cccc2F)CC1 -8.27%, Cc1ccc(N(C)S(=O)(=O)c2ccc3c(c2)CCC(=O)N3)cc1C 0.78%, Cc1ccc(NS(=O)(=O)c2ccc3c(c2)CCC(=O)N3)cc1C -6.39%, CC(=O)N1c2ccc(S(=O)(=O)Nc3ccc(C)c(C)c3)cc2CC1C (stereo not given) 13.1%, CCNc1cccc(S(=O)(=O)N2CCCN(S(=O)(=O)c3ccc4c(c3)OCCO4)CC2)c1 8.55%, O=C1CCc2cc(S(=O)(=O)Nc3ccc(F)c(Cl)c3)ccc2N1 -1.6%, O=C1CCc2cc([S+](=O)([O-])Nc3ccc(N[S+](=O)([O-])c4ccc5c(c4)CCC(=O)N5)cc3)ccc2N1 -0.299%, COc1cccc(Cn2ncc3c4sc(S(C)=O)cc4n(C)c3c2=O)c1 (stereo not given) 3.1%, O=C1CCc2cc(S(=O)(=O)Nc3ccc(Cl)c(Cl)c3)c(F)cc2N1 2.68%, Cc1ccc(NS(=O)(=O)c2cc3c(cc2N2CCC2)NC(=O)CC3)cc1C -7.63%, Cc1cc2c(s1)c1cnn(Cc3ccccc3F)c(=O)c1n2C -9.51%, COc1cccc(Cn2ncc3c4sc(SC)cc4n(C)c3c2=O)c1 13.2%, CSc1cc2c(s1)c1cnn(Cc3cccc(N)c3)c(=O)c1n2C 7.82%, Cc1c(Cl)cccc1NS(=O)(=O)c1cc2c(cc1Cl)CCC(=O)N2 0.521%, O=C1CCc2cc(S(=O)(=O)Nc3ccc4c(c3)CCC4)ccc2N1 -1.18%, O=C1CCc2cc(S(=O)(=O)Nc3cccc(Oc4ccccc4)c3)ccc2N1 -2.73%, Cc1ccc(Cl)cc1NS(=O)(=O)c1cc2c(cc1Cl)CCC(=O)N2 1.5%, Cc1ccc(NS(=O)(=O)c2cc3c(cc2N(C)C)CCC(=O)N3)cc1C -0.287%, O=C1CCc2cc(S(=O)(=O)Nc3cccc(B(O)O)c3)ccc2N1 -3.5%, CN(C)c1cccc(S(=O)(=O)N2CCCN(S(=O)(=O)c3ccc4c(c3)OCCO4)CC2)c1 1.92%, CNc1cccc(S(=O)(=O)N2CCCN(S(=O)(=O)c3ccc4c(c3)OCCO4)CC2)c1 3.54%, Cc1ccc(NS(=O)(=O)c2cc3c(cc2C)OCC(=O)N3)cc1C 2.47%, Cc1ccc(NS(=O)(=O)c2cc3c(cc2Cl)NC(=O)C3)cc1C 2.96%, Cc1cc(NS(=O)(=O)c2ccc3c(c2)CCC(=O)N3)ccc1Cl -0.197%, Cc1ccc(NS(=O)(=O)c2ccc3c(c2)N(C)C(=O)CO3)cc1C 1.15%, Cn1c2cc(S(C)=O)sc2c2cnn(Cc3cccc(N)c3)c(=O)c21 (stereo not given) 2.91%, CC(C)Nc1cccc(S(=O)(=O)N2CCCN(S(=O)(=O)c3ccc4c(c3)OCCO4)CC2)c1 4.41%, N#Cc1ccc(NS(=O)(=O)c2ccc3c(c2)CCC(=O)N3)cc1 5.23%, Cc1cc2c(s1)c1cnn(Cc3cc(F)c(F)cc3F)c(=O)c1n2C -8.12%, O=C1CCc2cc([S+](=O)([O-])NC3CCOCC3)ccc2N1 -5.17%, Cc1cc2c(s1)c1cnn(Cc3c(Cl)ccc(C)c3F)c(=O)c1n2C 4.91%, Cc1ccc(NS(=O)(=O)c2ccc3c(c2)CCC(=O)N3)cc1F 0.0639%
